Screens: PubChem, National Center for Advancing Translational Sciences (NCATS)
DT40 TDP1 no CPT: qHTS for Inhibitors of human tyrosyl-DNA phosphodiesterase 1 (TDP1): qHTS in cells in absence of CPT | Potency, µM (top dose mostly 46.2 µM), inactives show at the top dose activity change, negative = growth inhibition, actives largely listed as inhibitors | 420,000 tested, 15% active | DT40 Tdp1-/- hTDP1 cells, no CPT, ATP luminescence, 48 h; further: potency means the concentration at half of the fitted maximal effect; on the % scale 0 is the no-effect control and ±100 the full control effect; nearly all actives have a fitted effect of over 55% in size
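Growth kinetics read by CellTiter-Glo luminescence after ≥48 hr at 37 °C. Cells: DT40 Tdp1-/- stably carrying human TDP1, 400 per well, compound exposure in the absence of CPT (DMSO vehicle).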
TDP1 cell CPT: DT40-hTDP1 cell growth loss with CPT; chicken DT40 Tdp1-/-;hTDP1 cells + 20 nM CPT, ATP luminescence, 48 h; Potency, µM (highest dose often 46.2 µM), for the others: at the top dose activity change, negative = growth inhibition, usual class: inhibitors; 420,000 tested, 12% active; AID 686979; further: potency means the concentration at half of the fitted maximal effect; on the % scale 0 is the no-effect control and ±100 the full control effect; nearly all actives have a fitted effect of over 55% in size
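Cell growth measured by CellTiter-Glo luminescence after a minimum 48 h, 37 C compound exposure with 20 nM CPT in Tdp1-knockout DT40 cells stably expressing hTDP1, seeded 400/well; qHTS titration format.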
IL1B secr inh: inflammasome signaling inhibition, IL-1 beta readout. THP-1 LPS/ATP IL-1B secretion, AlphaLISA, 16 h; stronger effect = lower value. 360,000 tested, 4.7% active. AID 743279. activity change, % at 57.5 µM; in the data active means activity change below about -50%; inconclusive means mostly about -30% to -49%; further: on the % scale 0 is the no-effect control and ±100 the full control effect
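THP-1 cells pretreated 1 hr with compounds (up to 57.5 uM final), then stimulated with LPS (250 ng/mL final) plus ATP (1.25 mM final); secreted IL-1B measured by AlphaLISA after 16 hr, decreased signal indicating inhibition.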
HepG2 viability: counter-screen for TGF-b inhibitors: cytotoxicity in HepG2 cells. HepG2 CAGA-GFP viability, ATP luminescence, 18 h. Potency, µM (titrated, usually from 46.1 µM), for the others: at the highest dose activity change, negative = cytotoxicity, usual class: cytotoxic. 410,000 tested, 0.76% active; further: potency means the concentration at half of the fitted maximal effect
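HepG2 CAGA-GFP cells (1000/well, DMEM with 1% FBS) received compound, then TGF-beta at 500 pg/mL final, and were incubated 18 hours at 37 degrees C. Viability was read by CellTiter-Glo luminescence. Media-only wells were set as complete cell-killing and DMSO as no toxicity.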
ASM inhibitor: inhibitors of human secretory acid sphingomyelinase | P17405 | placental ASM, HMU-PC fluorogenic substrate, 60 min | Potency, µM (series often up to 57.5 µM), inactives show at the top dose activity change, negative = inhibition, usual class: inhibitors | 340,000 tested, 0.006% active | AID 504937; further: potency means the concentration at half of the fitted maximal effect
Target sequence (P17405 47-631 limits assumed): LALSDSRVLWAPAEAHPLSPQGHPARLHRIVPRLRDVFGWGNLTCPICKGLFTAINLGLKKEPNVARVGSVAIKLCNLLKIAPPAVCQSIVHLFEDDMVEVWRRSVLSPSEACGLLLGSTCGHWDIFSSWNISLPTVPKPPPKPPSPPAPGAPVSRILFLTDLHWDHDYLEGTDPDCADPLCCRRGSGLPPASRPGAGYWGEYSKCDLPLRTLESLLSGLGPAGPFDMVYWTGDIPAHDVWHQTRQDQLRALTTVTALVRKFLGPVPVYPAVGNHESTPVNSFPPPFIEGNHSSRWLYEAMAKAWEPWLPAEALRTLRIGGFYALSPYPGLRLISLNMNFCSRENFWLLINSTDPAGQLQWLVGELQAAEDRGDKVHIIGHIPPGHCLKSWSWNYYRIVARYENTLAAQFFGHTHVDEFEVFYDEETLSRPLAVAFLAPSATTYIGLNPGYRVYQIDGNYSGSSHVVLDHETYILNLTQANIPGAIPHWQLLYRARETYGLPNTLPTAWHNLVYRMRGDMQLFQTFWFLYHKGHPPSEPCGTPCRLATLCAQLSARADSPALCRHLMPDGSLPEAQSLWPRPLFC
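Human placenta-derived ASM enzyme was preincubated with compound for 10 minutes at room temperature, then given fluorogenic substrate HMU-PC0 (9 uM final) for 60 minutes at 37 °C; a pH 10 stop preceded fluorescence reading at Ex 386/Em 447 nm.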
TGFb SMAD3 inh: inhibitors of TGF-b signaling. HepG2 CAGA-GFP TGF-b/SMAD3 reporter, GFP fluorescence, 18 h; TGF-beta stimulated, 500 pg/mL final. Potency, µM (highest dose often 46.1 µM), inactives show at the top dose activity, negative = inhibition, most hits filed as inhibitors. 410,000 tested, 1.2% active. AID 588855; further: potency means the concentration at half of the fitted maximal effect; on the % scale 0 is the no-effect control and ±100 the full control effect; nearly all actives have a fitted effect of over 65% in size
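HEPG2 CAGA-GFP, 1000 cells/well; 2 h settle, 37 C; cpd via pin tool; TGF-b 500 pg/mL final; 18 h, 37 C; GFP imaging ex488/em500-530; %Activity normalised to -TGF-b and +DMSO controls; CRC fit, curve class.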
* marks the source's active call; other numbers are inactive results; ? = inconclusive; . = no result given. This is a sample that favours compounds with a hit; in the whole collection about 19% have one here. Unless noted, the call rests on the fitted dose curve; in most records, active means well fitted curve in the direction sought with a large enough effect; inconclusive means small, poorly fitted or top-dose-only effect, or another doubt; inactive means no such curve, though single readings can be large; an effect the other way counts as inactive or inconclusive.

SMILES	DT40 TDP1 no CPT	TDP1 cell CPT	IL1B secr inh	HepG2 viability	ASM inhibitor	TGFb SMAD3 inh
O=C(O)CCn1cc(-c2ccc(Cl)cc2)nc1-c1ccncc1	-15%	4%	33	-1%	-2%	?
O=[N+]([O-])c1ccc(Cl)c(S(=O)(=O)Nc2cccc(S(=O)(=O)NC3=NCCC3)c2)c1	-13%	-12%	20	0%	1%	10%
Cc1ccc(S(=O)(=O)N2[C@@H](Cc3ccccc3)CO[C@H]2CC(=O)c2ccccc2)cc1	-27%	-23%	-6	.	.	.
COc1cc(SC)ccc1C(=O)N1CCN(c2ccccc2OC)CC1	4.6µM*	21µM*	30	-16%	10%	-10%
CCOc1ccccc1C(=O)NC(C(=O)N(C)Cc1ccc2c(c1)OCO2)C(C)C (stereo unspecified)	?	18µM*	18	-2%	5%	-6%
CC(Oc1ccccc1)C(=O)N=Nc1c(O)[nH]c2ccc(Br)cc12 (stereo unspecified)	-5%	-3%	25	-5%	0%	-1%
Nc1ccc2oc(-c3ccc4nc[nH]c4c3)nc2c1	10µM*	21µM*	-20	-44%	138%	-6%
CCOc1ccc(N(CC)C(=O)Cn2cnc3sc(C)c(S(=O)(=O)N4CCN(c5ncccn5)CC4)c3c2=O)cc1	9.2µM*	13µM*	.	-2%	.	-10%
COc1c(C=NNC(N)=O)c(OC)c(OC)c2c1CCO2	-13%	0%	10	11%	3%	3%
CC(O)(c1cccc(F)c1)c1nc(/C=C/c2ccccc2)cs1 (stereo unspecified)	?	18µM*	-4	-55%	.	?
Cc1ccccc1NC(=O)CN1C(=O)S/C(=C/c2cccnc2)C1=O	14%	-7%	28	6%	2%	1%
CN1C2CCC1CC(NS(=O)(=O)c1cccc(C(F)(F)F)c1)C2 (stereo unspecified)	6%	-8%	-76*	19%	3%	12%
CS(=O)(=O)N1CCc2cc(S(=O)(=O)NCCNS(=O)(=O)c3ccc4c(c3)CCN4S(C)(=O)=O)ccc21	7%	1%	27	2%	-3%	-1%
Cc1ccc(S(=O)(=O)N(C)c2ccc(C(=O)N3CCN(Cc4ccc5c(c4)OCO5)CC3)cc2)cc1	21µM*	?	-73*	-5%	3%	?
CCOc1cccc2sc(N(CCCN(C)C)C(=O)Cc3ccccc3)nc12	22%	-3%	-26	-9%	0%	-1%
COc1ccc(CC(N)c2csc(NC(=O)c3cc(C(C)(C)C)nn3Cc3ccccc3)n2)cc1 (stereo unspecified)	4.6µM*	5.8µM*	-78*	11µM*	.	?
COc1ccccc1CN(C)C(=O)C(c1ccccc1)c1ccccc1	13µM*	16µM*	-82*	-8%	-3%	0%
C=CCn1c(NCCc2ccccc2)nc2c1c(=O)n(C)c(=O)n2C	8.2µM*	9.2µM*	-21	-42%	-2%	-24%
CC(=O)c1c(O)cc(C)n(Nc2nc(C)cc(C)n2)c1=O	?	18µM*	85	-36%	2%	?
CC(=O)c1ccc(NC(=O)CN(C)S(=O)(=O)c2cc3c(cc2C)NC(=O)CO3)cc1	?	-15%	.	-12%	.	9%
CCOc1ccccc1C(=O)N(CN1CCCC1=O)c1cccc(Cl)c1	9.2µM*	15µM*	22	-3%	3%	19%
